High-throughput results deposited in PubChem BioAssay by several laboratories.
TIM10 inh = growth inhibitors of TIM10 yeast strain. S. cerevisiae TIM10 strain growth, BacTiter-Glo luminescence, 24 h. inhibition, % at 10 µM. hit rate 1.4% among 330,000;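 active means inhibition of 40% or more at the single tested concentration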;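 further: wild-type TIM10 isogenic control strain grown at permissive 25 °C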
tim10-1 inh = growth inhibitors of tim10-1 mutant yeast; S. cerevisiae tim10-1 ts strain growth, BacTiter-Glo, 24 h; hit rate 2.2% among 330,000; AID 463190; inhibition, % at 20 µM;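 active means inhibition of at least 40%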;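 further: mutant grown at 25 °C; 0% = DMSO wells with yeast and 100% = wells holding no yeast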
tim23-1 inh = tim23-1 yeast growth inhibition; hit rate 1.3% among 330,000; AID 463212; S. cerevisiae tim23-1 growth, BacTiter-Glo luminescence, 24 h; inhibition, % at 20 µM;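 active means growth inhibition of the mutant yeast at or above 50%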;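 further: temperature-sensitive mutant grown at 25 °C; plate controls were DMSO-treated mutant yeast for no effect and medium wells lacking yeast for full effect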
PfHsp90 set2 = inhibits growth of yeast expressing Plasmodium falciparum Hsp90; S. cerevisiae expressing PfHsp90, BacTiter-Glo ATP, 48 h; yeast lacking PDR1 and PDR3 efflux regulators; inhibition, % at 9.4 µM; hit rate 0.32% among 310,000;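 active means every replicate shows inhibition above about 80%, whatever the replicate mean, limit read from the data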;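 further: 0% = DMSO neutral controls and 100% = 20 µM radicicol positive controls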
SKKanGAS inh = SKKanGAS growth inhibition; S. pyogenes SKKanGAS, kanamycin growth, BacTiter-Glo, 6 h; AID 1662; inhibition, % at 7.5 µM; hit rate 1.3% among 300,000;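 active means mean replicate score, as percent of positive control median, at least 50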;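 further: strain carries kanamycin resistance gene driven by streptokinase promoter and grows in 40 µg/ml kanamycin; loss of luminescence reflects streptokinase promoter inhibition or plain growth inhibition; 0% = median of DMSO wells and 100% = positive control at its reference dose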
The depositor's hits bear a star; i = inactive; . = no result given. This is a sample that favours compounds with a hit; in the whole collection about 4.4% have one here.

SMILES | TIM10 inh | tim10-1 inh | tim23-1 inh | PfHsp90 set2 | SKKanGAS inh
Cc1ccc2nc(-c3ccc(NS(C)(=O)=O)cc3)cc(-c3ccccc3)c2c1 | 29 | 39 | 35 | 137* | 26
COc1ccc(CCN2CCCC(CN(C)C(=O)c3ccoc3)C2)cc1 (centres undefined) | -2 | -4 | 1 | -5 | -8
CCN(CC)c1nc(C(F)(F)F)nc2c1nnn2Cc1ccccc1 | -10 | -6 | 26 | -1 | 58*
COc1ccc(N(C)C(=O)c2ccc(NC(=O)CCS(=O)(=O)c3cccs3)cc2)cc1 | 12 | -4 | 6 | -19 | 1
COc1ccc(C(=O)/C=C/c2ccc(O)cc2)c(O)c1CC=C(C)C | 6 | 23 | 34 | 33 | 89*
COc1ccccc1OCCCCCc1c(C)n[nH]c1C | 17 | 17 | 14 | 11 | 66*
O=[N+]([O-])c1cc(Cl)cc(/C=N/Nc2nc3ccccc3s2)c1O | 21 | 32 | 29 | -20 | 82*
Cc1ccc(S(=O)(=O)Nc2ccccc2N=Cc2ccc([N+](=O)[O-])cc2[N+](=O)[O-])cc1 | . | . | . | -25 | .
COc1cc(OC)cc(-c2nnc(NC(=O)c3ccc4c(c3)OCCO4)o2)c1 | -9 | 27 | -11 | -53 | 109*
N#Cc1ccc(S(=O)(=O)N2CCC(C(=O)Nc3cccc(C(=O)NC4CC4)c3)CC2)cc1 | 2 | -16 | 2 | 16 | .
COc1ccc(N2CCN(C3CCCN(S(=O)(=O)c4ccc(C)cc4C)C3)CC2)cc1 (centres undefined) | -31 | -2 | 12 | 19 | -4
CCOC(=O)CSc1n[nH]c(-c2ccco2)n1 | 4 | 8 | 20 | 3 | 3
CSc1nsc2nc(=O)c(/C=C3\C=Nc4ccccc43)c(N)n12 | 10 | -3 | 32 | -4 | 50*
C/C(CC(=O)Nc1ccc(Cl)c(C(F)(F)F)c1)=N\NC(=O)c1cc2ccccc2cc1O | 20 | 38 | 39 | -5 | 95*
CCCOC(=O)c1ccc(Oc2cn[nH]c2-c2ccc(O)cc2O)cc1 | 19 | 20 | -15 | 8 | 76*
COc1ccc(-c2noc(CNC(=O)c3ccoc3C)n2)cc1 | -1 | -21 | 12 | 0 | -1
NC1CCN(c2c(F)cc3c(=O)c(C(=O)O)cn(C4CC4)c3c2Cl)C1 (centres undefined) | -4 | 21 | 0 | 8 | 74*
COc1ccc(S[C@@H](CCN2CC[C@H](O)CCC2=O)c2ccccc2)cc1 | 3 | -4 | -7 | 14 | .
CCN(CC(=O)Nc1ccc(NC(C)=O)cc1)C(=O)c1cc2c(s1)CCCCC2 | 7 | 2 | 7 | 9 | .
CCOC(=O)c1ccc(Oc2cn[nH]c2-c2ccc(OCC(=O)NN)cc2O)cc1 | -5 | -37 | 10 | 21 | 99*
COc1ccc(/C=C/C(=O)NC(=S)NNC(=O)Cc2cccs2)cc1 | 2 | -3 | -38 | 0 | 109*
C[C@H]1[C@H](C)CC[C@]2(C)CC[C@]3(C)C(=CC(=O)C4[C@@]5(C)CC[C@H](O)C(C)(C)C5CC[C@]43C)[C@H]12 (some centres undefined) | 12 | 12 | 9 | 10 | .
Cc1ccc(CN2CC(C(=O)Nc3nnc(SCc4c(Cl)cccc4Cl)s3)CC2=O)cc1 (centres undefined) | 11 | 35 | 11 | -39 | 79*
CCn1nnc(NC(=S)NC(=O)c2ccc(-c3cccc(Cl)c3)o2)n1 | 35 | 35 | 41 | -17 | -6
O=C(N/N=C/c1cc([N+](=O)[O-])ccc1O)c1c[nH]c2ccccc12 | 1 | 14 | -9 | 16 | 66*
SMILES | TIM10 inh | tim10-1 inh | tim23-1 inh | PfHsp90 set2 | SKKanGAS inh
CCOC(=O)C1(CCc2ccccc2)CCN(C(=O)CCc2cnccn2)CC1 | 23 | 14 | 10 | -6 | -3
Cc1cccc(C(=O)NC(=S)NNC(=O)Cc2ccccc2)c1 | 13 | 1 | 40 | 109* | 20
F[B-](F)(F)c1cc2cc(Br)ccc2s1 | . | . | . | 117* | .
C/C(=N\NC(=S)NCc1ccccc1)c1ccc2ccccc2c1OC(F)F | 39 | 25 | 34 | 6 | 67*
O=C1C=CC(=O)N1Cc1ccccc1 | 13 | 37 | 20 | 110* | -2
C[C@H]1COC2=C1C(=O)C(=O)c1c2ccc2c1CCCC2(C)C | . | . | . | -48 | 86*
O=C1Nc2ccccc2S/C1=C/Nc1cccc(Cl)c1 | 20 | 20 | 12 | . | 76*
Cc1ccc(S(=O)(=O)N2CCC(C(=O)OCC(=O)N3CC(C)CC(C)C3)CC2)cc1C (centres undefined) | 7 | 19 | 20 | -9 | 0
O=C1CCCN1C(=O)COc1ccccc1[N+](=O)[O-] | -2 | 15 | -6 | 3 | 2
COc1ccc(O)c(C(=O)CC(=O)c2ccc(F)cc2)c1 | 16 | -36 | 33 | -11 | 14
CC1(c2nnc(-c3ccccc3)o2)CC(c2ccccc2)=NO1 (centres undefined) | 3 | -6 | -18 | -9 | -8
CC(C)(C)c1cc(C(F)(F)F)n2ncc(-c3ccccc3)c2n1 | 0 | 15 | 14 | -14 | 5
COc1ccc(NC(=O)C2CCN(S(=O)(=O)c3cccc4cccnc34)CC2)cc1 | 3 | -11 | 0 | -11 | 3
COc1ccc(CCNc2nc(-c3ccccn3)cs2)cc1OC | 16 | -6 | -6 | 25 | 75*
c1cc(SC2CCCCC2)cc(-c2nc3cnccn3c2NC2CCCCC2)c1 | 17 | 20 | 34 | -27 | .
CNc1ccc(Br)cc(C(=O)/C=C/c2cccc(Cl)c2Cl)c1=O | . | . | . | 22 | .
C#CCOCCOCCOCCNc1nc(N2CCN(C(=O)[C@H](CC(N)=O)n3cc(C(N)[C@H](C)CC)nn3)CC2)nc(N2CCN(C(=O)[C@H](CC(N)=O)n3cc(C(N)[C@@H](C)CC)nn3)CC2)n1 (some centres undefined) | 5 | 11 | 5 | 2 | .
O=C1N/C(=N\N=C\c2ccccn2)SC1Cc1cccc(SC(F)F)c1 (centres undefined) | 9 | 28 | -11 | 19 | 94*
COc1ccccc1CN(C)C(=O)CN1C(=O)c2ccccc2C1=O | 7 | 3 | 19 | -8 | -2
CCN(C(=O)COC(=O)c1ccc(N2C(=O)c3ccccc3C2=O)cc1)C1CCS(=O)(=O)C1 (centres undefined) | 5 | 0 | 4 | -19 | -2
CNC1=C(N(C(C)=O)c2ccc(Br)cc2)C(=O)c2ccccc2C1=O | . | . | . | 8 | 57*
Cc1cccc(OCCCCc2c(C)n[nH]c2C)c1C | 34 | 35 | 12 | -48 | 99*
CC[C@@H](C(=O)[C@@H](C)[C@@H](O)[C@H](C)CCc1ccc(C)c(O)c1C(=O)O)[C@H]1O[C@](CC)([C@H]2CC[C@](O)(CC)[C@H](C)O2)C[C@@H]1C | 11 | 22 | 39 | 11 | 108*
CCC(=O)N(CCC(Cc1ccccc1)c1ccc2c(c1)OCO2)Cc1ccccc1F (centres undefined) | 25 | 18 | 4 | -3 | 52*
CCOc1ccccc1C(=O)OCC(=O)Nc1nnc(-c2ccccc2)o1 | -3 | 3 | 17 | . | 77*
